PubChem BioAssay (NCATS)
A number with no mark means an inactive call. Results filed as inconclusive are left out. Active and inactive are the calls of the source. Unless noted, calls follow the shape of the dose curve; as a rule, active = well fitted curve in either direction with a large enough effect (not every such curve was filed as active); inconclusive = small, poorly fitted or top-dose-only effect, or another doubt; inactive = flat fitted curve, though single readings scatter.

What was measured:
[1] = target: Lysosomal acid glucosylceramidase (Homo sapiens) (UniProt P04062); assay: Glucocerebrosidase-p2 (AID 348; in the data active = potency below about 10 µM; also: potency is read from the fitted curve at half-maximal effect); conditions: purified GBA, blue fluorogenic substrate, 40 min
How it was run: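 Compounds titrated from 0.6 nM upwards against 0.2 nM enzyme in pH 5.9 citric acid/KH2PO4, taurocholate, tween-20; blue fluorogenic substrate 80 uM, 40 min room temperature, stopped and read Ex 365/Em 440 for AC50.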

[2] = AP1 Signaling Pathway (AID 357); conditions: ME-180 AP-1-bla reporter, EGF-induced, beta-lactamase ratio, 5 h; at 7.69 µM (top of the series) unless noted; also: % is scaled to controls: 0 for no effect and ±100 for the full control effect
How it was run: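 AP-1-bla ME-180 cells with beta-lactamase reporter under AP-1 response element, stimulated with EC50 EGF; compounds titrated, 5 hours at 37 degrees Celsius. CCF4 read at 460/530 nm ratio; positive and negative modulators judged by AC50.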

[3] = Stat Signaling Pathway (AID 446); conditions: ME-180 SIE beta-lactamase reporter, IL-6 stimulated, 5 h; at 7.69 µM (top of the series) unless noted;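 also: ME-180 cervical cancer cells given 40 pM IL-6 alongside compound; SIE-controlled beta-lactamase reporter measured as 460/530 nm FRET emission ratio; % is scaled to controls: 0 for no effect and ±100 for the full control effect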
How it was run: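 Reporter line: ME-180 cervical carcinoma, SIE-beta-lactamase. Treatment: compound with 40 pM IL-6, 5 hrs, 37 C, in low-serum OPTI-MEM with 10 mM HEPES pH 7.3. Detection: 460/530 nm fluorescence.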

[4] = target: Glucocorticoid receptor (Homo sapiens) (UniProt P04150); assay: GR-GFP Redistribution (AID 450;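 active = compounds whose dose series gives a full or clear partial fitted curve of increased nuclear translocation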; also: potency is read from the fitted curve at half-maximal effect); conditions: U2OS GR-GFP nuclear translocation, laser cytometry, 2 h
[5] = target: Glucocorticoid receptor (Homo sapiens) (UniProt P04150); assay: GR-EFC Redistribution (AID 451; calls by dose curve; also: potency is read from the fitted curve at half-maximal effect); conditions: CHO-K1 GR-EFC translocation, beta-gal luminescence, 2 h
How it was run: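 CHO-K1 cells stably expressing nuclear-localized β-gal enzyme acceptor and GR fused C-terminally to the enzyme donor fragment; ligand-driven nuclear translocation restores β-gal by complementation. Compounds titrated up to 46 uM final, 2 h at 37 °C; luminescence read.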

[6] = target: Mitogen-activated protein kinase 10 (Mus musculus) (UniProt Q61831); assay: JNK3 AlphaScreen Assay (AID 530); conditions: JNK3 lysate, c-Jun phosphorylation; series mostly up to 11.4 µM;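 also: kinase came from lysate of stimulated human HepG2 cells; signal reports phosphorylation of biotinylated GST-cJun 1-79 at Ser73 with 10 µM ATP; % is scaled to controls: 0 for no effect and ±100 for the full control effect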
How it was run: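 Inhibitors reduce antibody binding to phosphorylated biotin-cJun, lowering AlphaScreen luminescence. Lysates from HepG2 cells pre-activated by IL-1beta plus TNF-alpha supplied JNK3; compounds were titrated.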

[7] = target: 3',5'-cyclic-AMP phosphodiesterase 4B (Homo sapiens) (UniProt Q07343); assay: qHTS Assay for Inhibitors of PDE-IV (AID 607; active = well fitted activation curve with a large enough effect in the main read-out, with a control signal flat, not every such curve was filed as active; also: % of control where 0% means no effect); conditions: HEK293 ACTOne CNG channel cells, membrane potential fluorescence; series mostly up to 22.9 µM
How it was run: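 Cell-based read-out of cAMP via a modified cyclic nucleotide-gated channel and membrane potential dye (535/590 nm) in HEK293 cells expressing PDE4 endogenously. Compounds tested up to 22.9 uM final; 100 uM RO 20-1724 reference.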

[8] = target: Cytochrome P450 2C9 (Homo sapiens) (UniProt P11712); assay: qHTS Assay for Inhibitors and Substrates of Cytochrome P450 2C9 (AID 883; active = well fitted curve in the direction sought with a large enough effect; an effect the other way counts as inactive or inconclusive; also: potency is read from the fitted curve at half-maximal effect; nearly all actives have a fitted effect of over 60% in size); conditions: recombinant CYP2C9, luciferin-H luminescence, 60 min; series mostly up to 11.4 µM
How it was run: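 A luminogenic readout tracked human CYP2C9 (10nM) converting deoxyluciferin (100uM, at KM) in 25mM KPO4 during 60 min at 37C with regenerated NADPH. Values normalized to 57uM sulphaphenazole as complete inhibition.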

[9] = target: Cytochrome P450 3A4 (Homo sapiens) (UniProt P08684); assay: qHTS Assay for Activators of Cytochrome P450 3A4 (AID 885; active = well fitted curve in the direction sought with a large enough effect; an effect the other way counts as inactive or inconclusive; also: nearly all actives have a fitted effect of over 65% in size); conditions: recombinant CYP3A4, Luciferin-PPXE luminescence, 60 min; series mostly up to 11.4 µM
How it was run: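 Signal was normalized against complete inhibition by 57 uM ketoconazole. The reaction used 20nM CYP3A4 with 25uM Luciferin-PPXE, 10-min compound preincubation and a 60-min NADPH-supported step at RT.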

[10] = target: Cytochrome P450 2C19 (Homo sapiens) (UniProt P33261); assay: qHTS Assay for Inhibitors and Substrates of Cytochrome P450 2C19 (AID 899; active = well fitted curve in the direction sought with a large enough effect; an effect the other way counts as inactive or inconclusive; also: nearly all actives have a fitted effect of over 60% in size; also: potency is read from the fitted curve at half-maximal effect; as to activity, negative = inhibition: % is scaled to controls: 0 for no effect and ±100 for the full control effect); conditions: recombinant CYP2C19, luciferin-H EGE luminescence; series mostly up to 11.4 µM
How it was run: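 NADPH-dependent conversion of Luciferin-H EGE (10uM, at KM) by 5nM enzyme in 50mM KPO4, 60 min at 37C following 10 min compound preincubation. Stopped with luciferin detection buffer; luminescence read after 20 min.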

[11] = qHTS Assay for Identification of Small Molecule Agonists for Hypoxia Response Element Signaling Pathway (AID 914; active = well fitted activation curve with a large enough effect in the signal ratio, with a control signal flat, not every such curve was filed as active; the % refers to the signal ratio; also: % of control where 0% means no effect); conditions: ME-180 HRE-bla reporter, beta-lactamase ratio, CoCl2, 17 h; activation: hits give high values
How it was run: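 ME-180 cells carrying an HRE-driven beta-lactamase reporter were treated with compounds in a titration series plus an EC50 level of CoCl2 for 17 h at 37 degrees Celsius; CCF4 readout as the 460nm/530nm ratio gave AC50 values.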

[12] = target: Cytochrome P450 2D6 (Homo sapiens) (UniProt P10635); assay: qHTS Assay for Inhibitors and Substrates of Cytochrome P450 2D6 (AID 891; active = well fitted curve in the direction sought with a large enough effect; an effect the other way counts as inactive or inconclusive; also: potency is read from the fitted curve at half-maximal effect; nearly all actives have a fitted effect of over 60% in size); conditions: recombinant CYP2D6, luciferin-ME EGE luminescence; series mostly up to 11.4 µM
How it was run: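 Human CYP2D6 (5 nM) with 30 uM Luciferin-ME EGE (at Km) in 100 mM KPO4, compound preincubated 10 min, then NADPH regeneration system for 60 min at room temperature. Luciferin read by luminescence; normalized to 1.43 uM quinidine.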

[13] = target: Cytochrome P450 3A4 (Homo sapiens) (UniProt P08684); assay: qHTS Assay for Inhibitors and Substrates of Cytochrome P450 3A4 (AID 884; active = well fitted curve in the direction sought with a large enough effect; an effect the other way counts as inactive or inconclusive; also: potency is read from the fitted curve at half-maximal effect; nearly all actives have a fitted effect of over 50% in size); conditions: recombinant CYP3A4, Luciferin-PPXE luminescence; series mostly up to 57.1 µM
How it was run: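 20 nM human CYP3A4 with 25 uM Luciferin-PPXE (at KM) in 200 mM KPO4, preincubated 10 min with compound; NADPH regeneration started a 60 min RT reaction. Luciferin detected by luminescence, normalized to 57 uM ketoconazole as full inhibition.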

Chain of Lysosomal acid glucosylceramidase (Homo sapiens) (P04062 whole entry, looked up): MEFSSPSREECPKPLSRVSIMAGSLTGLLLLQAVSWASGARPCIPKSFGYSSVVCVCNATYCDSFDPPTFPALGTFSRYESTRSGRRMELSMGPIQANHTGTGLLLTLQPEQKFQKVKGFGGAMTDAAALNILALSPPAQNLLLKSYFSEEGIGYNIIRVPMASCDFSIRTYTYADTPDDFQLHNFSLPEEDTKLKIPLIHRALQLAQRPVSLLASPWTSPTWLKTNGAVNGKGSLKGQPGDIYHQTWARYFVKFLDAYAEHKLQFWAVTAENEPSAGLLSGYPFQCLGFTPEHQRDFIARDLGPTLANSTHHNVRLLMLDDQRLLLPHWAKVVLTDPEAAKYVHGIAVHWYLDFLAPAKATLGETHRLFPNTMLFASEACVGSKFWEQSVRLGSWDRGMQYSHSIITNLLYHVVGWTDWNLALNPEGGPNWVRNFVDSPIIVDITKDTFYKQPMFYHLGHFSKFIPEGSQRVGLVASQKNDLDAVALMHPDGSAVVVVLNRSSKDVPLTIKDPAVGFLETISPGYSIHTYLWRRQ
Chain of 3',5'-cyclic-AMP phosphodiesterase 4B (Homo sapiens) (Q07343 whole entry, looked up): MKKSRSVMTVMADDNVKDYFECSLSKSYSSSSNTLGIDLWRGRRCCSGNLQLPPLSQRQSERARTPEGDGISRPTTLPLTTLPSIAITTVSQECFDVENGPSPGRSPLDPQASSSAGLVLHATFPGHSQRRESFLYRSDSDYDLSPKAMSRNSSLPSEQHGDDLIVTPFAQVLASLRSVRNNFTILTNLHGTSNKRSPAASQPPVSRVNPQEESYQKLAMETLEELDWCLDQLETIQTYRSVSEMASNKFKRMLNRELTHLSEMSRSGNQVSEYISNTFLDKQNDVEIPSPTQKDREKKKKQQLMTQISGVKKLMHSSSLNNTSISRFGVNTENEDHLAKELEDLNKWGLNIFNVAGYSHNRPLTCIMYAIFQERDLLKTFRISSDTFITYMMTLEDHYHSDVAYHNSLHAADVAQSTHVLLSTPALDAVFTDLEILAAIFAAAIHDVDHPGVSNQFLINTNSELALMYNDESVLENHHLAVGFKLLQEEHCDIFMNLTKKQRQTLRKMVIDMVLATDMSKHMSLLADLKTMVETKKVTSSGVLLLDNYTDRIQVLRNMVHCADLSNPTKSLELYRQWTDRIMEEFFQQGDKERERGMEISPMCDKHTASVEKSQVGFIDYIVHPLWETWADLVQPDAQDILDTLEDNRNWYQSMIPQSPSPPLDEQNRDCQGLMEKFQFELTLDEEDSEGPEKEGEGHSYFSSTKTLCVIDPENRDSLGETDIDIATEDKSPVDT
Chain of Cytochrome P450 2C19 (Homo sapiens) (P33261 whole entry, looked up): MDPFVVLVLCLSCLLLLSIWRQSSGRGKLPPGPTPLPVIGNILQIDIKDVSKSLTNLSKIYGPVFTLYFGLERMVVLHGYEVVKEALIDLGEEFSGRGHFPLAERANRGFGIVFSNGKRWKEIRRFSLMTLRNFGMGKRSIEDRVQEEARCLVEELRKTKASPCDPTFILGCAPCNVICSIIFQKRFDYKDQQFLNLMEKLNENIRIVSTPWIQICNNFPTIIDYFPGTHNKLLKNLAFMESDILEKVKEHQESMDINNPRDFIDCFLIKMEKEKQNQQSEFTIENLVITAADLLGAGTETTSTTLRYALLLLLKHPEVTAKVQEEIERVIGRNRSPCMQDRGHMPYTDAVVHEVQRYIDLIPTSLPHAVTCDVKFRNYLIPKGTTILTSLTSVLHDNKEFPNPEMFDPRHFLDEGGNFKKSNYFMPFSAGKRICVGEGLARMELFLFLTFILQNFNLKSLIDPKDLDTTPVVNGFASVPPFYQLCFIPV
Chain of Cytochrome P450 3A4 (Homo sapiens) (P08684 whole entry, looked up): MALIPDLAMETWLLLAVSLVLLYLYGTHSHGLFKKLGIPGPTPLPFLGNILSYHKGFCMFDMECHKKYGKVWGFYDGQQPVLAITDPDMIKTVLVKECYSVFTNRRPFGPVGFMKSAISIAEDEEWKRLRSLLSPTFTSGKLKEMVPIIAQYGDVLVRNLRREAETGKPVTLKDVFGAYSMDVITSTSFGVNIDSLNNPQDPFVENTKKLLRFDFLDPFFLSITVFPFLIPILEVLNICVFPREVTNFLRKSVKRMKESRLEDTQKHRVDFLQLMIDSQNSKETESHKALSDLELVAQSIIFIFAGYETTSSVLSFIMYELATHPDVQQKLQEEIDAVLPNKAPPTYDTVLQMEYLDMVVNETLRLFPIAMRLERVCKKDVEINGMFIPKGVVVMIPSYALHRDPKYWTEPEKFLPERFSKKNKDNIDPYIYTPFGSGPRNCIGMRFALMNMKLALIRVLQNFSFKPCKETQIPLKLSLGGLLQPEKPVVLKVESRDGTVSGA
Chain of Glucocorticoid receptor (Homo sapiens) (P04150 whole entry, looked up, the tested form may be a part): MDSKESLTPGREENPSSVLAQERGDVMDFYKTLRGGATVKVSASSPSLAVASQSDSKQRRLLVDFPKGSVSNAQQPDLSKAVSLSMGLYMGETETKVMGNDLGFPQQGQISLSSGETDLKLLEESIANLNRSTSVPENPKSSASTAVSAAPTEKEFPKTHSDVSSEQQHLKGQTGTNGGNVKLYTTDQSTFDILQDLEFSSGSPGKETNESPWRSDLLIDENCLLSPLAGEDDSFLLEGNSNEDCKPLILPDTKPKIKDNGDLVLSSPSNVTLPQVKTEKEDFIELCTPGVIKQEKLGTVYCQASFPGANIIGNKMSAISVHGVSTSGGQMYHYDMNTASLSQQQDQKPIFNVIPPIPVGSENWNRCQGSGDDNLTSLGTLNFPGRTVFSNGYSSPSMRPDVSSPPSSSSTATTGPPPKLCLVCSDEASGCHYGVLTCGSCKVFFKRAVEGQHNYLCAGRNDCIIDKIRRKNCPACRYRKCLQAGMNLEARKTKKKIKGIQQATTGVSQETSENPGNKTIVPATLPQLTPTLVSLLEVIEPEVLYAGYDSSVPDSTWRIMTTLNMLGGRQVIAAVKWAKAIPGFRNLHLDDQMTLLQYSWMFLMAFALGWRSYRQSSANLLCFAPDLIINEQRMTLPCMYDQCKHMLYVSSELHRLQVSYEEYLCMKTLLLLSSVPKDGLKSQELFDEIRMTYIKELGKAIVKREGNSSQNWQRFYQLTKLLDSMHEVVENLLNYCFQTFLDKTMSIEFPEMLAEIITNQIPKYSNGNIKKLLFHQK
Chain of Cytochrome P450 2C9 (Homo sapiens) (P11712 whole entry, looked up): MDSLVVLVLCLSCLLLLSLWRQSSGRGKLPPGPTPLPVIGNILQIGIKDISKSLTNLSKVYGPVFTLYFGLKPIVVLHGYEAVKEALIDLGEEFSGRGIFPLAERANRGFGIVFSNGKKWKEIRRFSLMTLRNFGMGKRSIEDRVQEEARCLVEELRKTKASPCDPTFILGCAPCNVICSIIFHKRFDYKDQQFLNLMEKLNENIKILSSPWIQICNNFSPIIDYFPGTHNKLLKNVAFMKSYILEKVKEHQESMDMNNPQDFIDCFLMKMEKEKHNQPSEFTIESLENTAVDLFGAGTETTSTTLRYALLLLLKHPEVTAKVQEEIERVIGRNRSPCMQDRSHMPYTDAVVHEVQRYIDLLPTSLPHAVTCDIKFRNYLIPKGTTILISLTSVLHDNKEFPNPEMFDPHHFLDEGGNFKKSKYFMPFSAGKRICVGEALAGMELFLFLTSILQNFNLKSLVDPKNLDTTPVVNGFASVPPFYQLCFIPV
Chain of Cytochrome P450 2D6 (Homo sapiens) (P10635 whole entry, looked up): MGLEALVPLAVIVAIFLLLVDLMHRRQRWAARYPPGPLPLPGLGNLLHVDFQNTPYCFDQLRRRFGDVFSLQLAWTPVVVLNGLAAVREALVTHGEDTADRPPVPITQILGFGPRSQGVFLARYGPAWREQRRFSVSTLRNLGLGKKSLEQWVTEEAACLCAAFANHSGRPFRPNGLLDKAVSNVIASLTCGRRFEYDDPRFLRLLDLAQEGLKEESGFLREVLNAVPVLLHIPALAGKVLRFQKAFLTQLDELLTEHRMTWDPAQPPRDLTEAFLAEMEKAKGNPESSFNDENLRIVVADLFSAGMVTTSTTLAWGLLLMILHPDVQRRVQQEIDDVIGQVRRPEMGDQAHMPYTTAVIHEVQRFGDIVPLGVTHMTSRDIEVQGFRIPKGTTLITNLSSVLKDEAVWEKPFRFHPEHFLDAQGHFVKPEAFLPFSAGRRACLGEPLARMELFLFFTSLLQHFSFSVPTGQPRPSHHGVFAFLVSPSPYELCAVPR

CN1CCC[C@H](C(=O)OCC(=O)[C@]2(O)CC[C@@H]3[C@H]4CCC5=CC(=O)CC[C@@]5(C)[C@H]4[C@@H](O)C[C@]32C)C1
Potency [1]: > 11.4 µM
activity change, negative = inhibition [2]: 11%
activity, negative = inhibition [3]: -2.61%
Potency [4]: 0.135 µM (active)
Potency [5]: > 9.22 µM
Potency [6]: inactive
Potency [7]: inactive

O=C(c1[nH]o[n+](=O)c1C(=O)c1csc2ccccc12)c1csc2ccccc12
Potency [1]: > 11.4 µM
activity change, negative = inhibition [2]: 3.39%
activity, negative = inhibition [3]: -7.78%
Potency [4]: > 46 µM
Potency [5]: > 9.22 µM
Potency [6]: inactive
Potency [7]: inactive
Potency [8]: 1.58 µM (active)
Potency [9]: inactive

CN(C)C(=O)C1CCN(Cc2c[nH]c3ccccc23)CC1
Potency [1]: > 11.4 µM
activity change, negative = inhibition [2]: -1.75%
activity, negative = inhibition [3]: -4.74%
Potency [4]: > 46 µM
Potency [5]: > 9.22 µM
Potency [6]: inactive
Potency [7]: inactive

CC(C)Oc1cc(O)c2c(c1)OCC=C2CCC(=O)O
Potency [1]: > 11.4 µM
activity change, negative = inhibition [2]: 0.742%
activity, negative = inhibition [3]: 0.331%
Potency [4]: > 46 µM
Potency [5]: > 9.22 µM
Potency [6]: inactive
Potency [7]: inactive

COc1ccc(N(CC(=O)O)N=O)cc1
Potency [1]: > 11.4 µM
activity change, negative = inhibition [2]: 1.5%
activity, negative = inhibition [3]: 2.83%
Potency [4]: > 46 µM
Potency [5]: > 9.22 µM
Potency [6]: inactive
Potency [7]: inactive
Potency [10]: inactive
activation [11]: 10.3%

N=C(N)SC(c1ccccc1)c1ccccc1
Potency [1]: > 11.4 µM
activity change, negative = inhibition [2]: 6.69%
activity, negative = inhibition [3]: 0.795%
Potency [4]: > 46 µM
Potency [5]: > 9.22 µM
Potency [6]: inactive
Potency [7]: inactive

O=C1C[C@H]2OCC=C3CN4CC[C@@]5(C(=O)O)[C@H](N1)[C@H]2[C@H]3C[C@H]45
Potency [1]: > 11.4 µM
activity change, negative = inhibition [2]: 1.86%
activity, negative = inhibition [3]: -5.3%
Potency [4]: > 46 µM
Potency [5]: > 9.22 µM
Potency [6]: inactive
Potency [7]: inactive

CC(C)(C)c1ccc(O)c(CN(Cc2cc(C(C)(C)C)ccc2O)c2ccccc2)c1
Potency [1]: > 11.4 µM
activity change, negative = inhibition [2]: 4.11%
activity, negative = inhibition [3]: 2.48%
Potency [4]: > 46 µM
Potency [5]: > 9.22 µM
Potency [6]: inactive
Potency [7]: inactive
activation [11]: 12.3%

NS(=O)(=O)c1ccc(N=Nc2ncccc2O)cc1
Potency [1]: > 11.4 µM
activity change, negative = inhibition [2]: 7.11%
activity, negative = inhibition [3]: 5.47%
Potency [4]: > 46 µM
Potency [5]: > 9.22 µM
Potency [6]: inactive
Potency [7]: inactive
Potency [9]: inactive

Cc1nc(N)nc2ccccc12
Potency [1]: > 11.4 µM
activity change, negative = inhibition [2]: -0.162%
activity, negative = inhibition [3]: 2.21%
Potency [4]: > 46 µM
Potency [5]: > 9.22 µM
Potency [6]: inactive
Potency [7]: inactive

COc1ccc(C[C@H](O)CN2CCOCC2)cc1
Potency [1]: > 11.4 µM
activity change, negative = inhibition [2]: -3.04%
activity, negative = inhibition [3]: 9.2%
Potency [4]: > 46 µM
Potency [5]: > 9.22 µM
Potency [6]: inactive
Potency [7]: inactive

C[C@@]12C[C@H](O)[C@@H]3[C@H](CCC4=CC(=O)CC[C@]43C)[C@H]1CC[C@@H]2c1csc(-c2ccccc2)n1
Potency [1]: > 11.4 µM
activity change, negative = inhibition [2]: -1.5%
activity, negative = inhibition [3]: -6.13%
Potency [4]: > 46 µM
Potency [5]: > 9.22 µM
Potency [6]: inactive
Potency [7]: inactive

CN(C)CC[C@@H](C(=O)C(C)(C)C)c1ccccn1
Potency [1]: > 11.4 µM
activity change, negative = inhibition [2]: 2.04%
activity, negative = inhibition [3]: 1.4%
Potency [4]: > 46 µM
Potency [5]: > 9.22 µM
Potency [6]: inactive
Potency [7]: inactive

CC(=O)NC1=C(OS(=O)(=O)c2ccc(C)cc2)CN(C)C1=O
Potency [1]: > 11.4 µM
activity change, negative = inhibition [2]: 24.1%
activity, negative = inhibition [3]: -10.5%
Potency [4]: > 46 µM
Potency [5]: > 9.22 µM
Potency [6]: inactive
Potency [7]: inactive

N[C@@H](CCCCO)C(=O)O
Potency [1]: > 11.4 µM
activity change, negative = inhibition [2]: 4.11%
activity, negative = inhibition [3]: -3.96%
Potency [4]: > 46 µM
Potency [5]: > 9.22 µM
Potency [6]: inactive
Potency [7]: inactive

CN(C)CCC[C@@H]1c2ccccc2Oc2ccc(C(F)(F)F)cc21
Potency [1]: > 11.4 µM
activity change, negative = inhibition [2]: 21.1%
activity, negative = inhibition [3]: 4.88%
Potency [4]: > 46 µM
Potency [5]: > 9.22 µM
Potency [6]: inactive
Potency [7]: inactive

C[N@@+]1(Cc2ccc(Cl)c(Cl)c2)CCC[C@@H]1c1ccc[n+](Cc2ccc(Cl)c(Cl)c2)c1
Potency [1]: > 11.4 µM
activity change, negative = inhibition [2]: -3.2%
activity, negative = inhibition [3]: -0.293%
Potency [4]: > 46 µM
Potency [5]: > 9.22 µM
Potency [6]: inactive
Potency [7]: inactive
Potency [12]: 3.16 µM (active)

O=C(CCN1CCCCC1)c1csc2ccccc12
Potency [1]: > 11.4 µM
activity change, negative = inhibition [2]: -4.73%
activity, negative = inhibition [3]: -9.72%
Potency [4]: > 46 µM
Potency [5]: > 9.22 µM
Potency [6]: inactive
Potency [7]: inactive
activation [11]: -7.69%

COc1ccc(C(=O)N/N=C2/C(=O)c3c(C)cc(C)cc3CC2(C)C)cc1
Potency [1]: > 11.4 µM
activity change, negative = inhibition [2]: -13.7%
activity, negative = inhibition [3]: 6.46%
Potency [4]: > 46 µM
Potency [5]: > 9.22 µM
Potency [6]: inactive
Potency [7]: inactive
Potency [13]: 3.16 µM (active)
Potency [9]: inactive
Potency [10]: 3.98 µM (active)

c1ccc2c[n+](CCCC[n+]3ccc4ccccc4c3)ccc2c1
Potency [1]: > 11.4 µM
activity change, negative = inhibition [2]: 9.12%
activity, negative = inhibition [3]: -5.69%
Potency [4]: > 46 µM
Potency [5]: > 9.22 µM
Potency [6]: inactive
Potency [7]: inactive

C[C@@H]1CC[C@H]2[C@H](C)[C@H]3[C@H](C[C@H]4[C@@H]5CC=C6C[C@@H](O)CC[C@@]6(C)[C@@H]5C[C@@H](O)[C@]34C)N2C1
Potency [1]: > 11.4 µM
activity change, negative = inhibition [2]: -4.34%
activity, negative = inhibition [3]: -3.84%
Potency [4]: > 46 µM
Potency [5]: > 9.22 µM
Potency [6]: inactive
Potency [7]: inactive

O=C(O)CC[P+](c1ccccc1)(c1ccccc1)c1ccccc1
Potency [1]: > 11.4 µM
activity change, negative = inhibition [2]: 2.51%
activity, negative = inhibition [3]: 4.75%
Potency [4]: > 46 µM
Potency [5]: > 9.22 µM
Potency [6]: inactive
Potency [10]: inactive
